Laboratory results published in PubChem BioAssay (NCATS).
Records with an inconclusive call do not appear. Activity calls are given as the source filed them. The call rests on the fitted dose curve; in most records, active means well fitted inhibition curve with a large enough effect; inconclusive means small, poorly fitted or top-dose-only effect; inactive means flat fitted curve, though single readings scatter.

Columns and labels:
Assay in all cases: qHTS profiling for inhibitors of Plasmodium falciparum proliferation (AID 504749); further: nearly all actives have a fitted effect of over 60% in size
Conditions in all cases: P. falciparum in erythrocytes, SYBR Green DNA, 72 h; series mostly up to 28.7 µM
[1] = system: CP201
Summary of the method: (§1)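 Infected RBCs, 0.3% parasitemia/2.5% Hct final; cpd 72 h, 37 C, 5% CO2; lysis buffer with saponin/triton/SYBR Green I, o/n RT dark; FI 485/535; norm. to artemisinin (0.29 uM) and DMSO.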

[2] = system: CP203
Summary of the method: as §1

[3] = system: CP211
Summary of the method: as §1

[4] = system: CP215
Summary of the method: as §1

[5] = system: CP217
Summary of the method: as §1

[6] = system: CP237
Summary of the method: as §1

[7] = system: CP238
Summary of the method: as §1

[8] = system: CP247
Summary of the method: as §1

[9] = system: CP250
Summary of the method: as §1

[10] = system: CP252
Summary of the method: as §1

Measured: Potency
Potency means the concentration at half of the fitted maximal effect.

O=C1c2ccccc2CN2C(=O)c3ccccc3CN12
inactive: all assays above

OCC(O)CO
inactive: all assays above

O=C1CCC(c2ccccc2)(C2CCN(Cc3ccccc3)CC2)C(=O)N1 (stereo not given)
active: [6] 11.2 µM
inactive: all other assays above

C=CCOc1ccc(CC(=O)O)cc1Cl
inactive: all assays above

NCC[C@H](O)C(=O)N[C@@H]1C[C@H](N)[C@@H](O[C@H]2O[C@H](CN)[C@@H](O)[C@H](O)[C@H]2O)[C@H](O)[C@H]1O[C@H]1O[C@H](CO)[C@@H](O)[C@H](N)[C@H]1O
inactive: all assays above

CN1C(=O)C[C@@H](C(=O)N[C@@H](Cc2cnc[nH]2)C(=O)N2CCC[C@H]2C(N)=O)NC1=O
inactive: all assays above

CC(/C=C/C=C(\C)C(=O)O[C@@H]1O[C@H](CO[C@@H]2O[C@H](CO)[C@@H](O)[C@H](O)[C@H]2O)[C@@H](O)[C@H](O)[C@H]1O)=C\C=C\C=C(C)\C=C\C=C(/C)C(=O)O[C@@H]1O[C@H](CO[C@@H]2O[C@H](CO)[C@@H](O)[C@H](O)[C@H]2O)[C@@H](O)[C@H](O)[C@H]1O
inactive: all assays above

CC(=O)Nc1ccc(OC(C)=O)cc1
inactive: all assays above

NC(=O)Oc1ccc(Cc2ccccc2)cc1
inactive: all assays above

Cc1cc(=O)c(C(=O)N[C@@H](C(=O)N[C@@H]2C(=O)N3C(C(=O)O)=C(CSc4nnnn4C)CS[C@H]23)c2ccc(O)cc2)c[nH]1
inactive: all assays above

CC1CC(O)CC(C)(C)C1 (stereo not given)
inactive: all assays above

O=C(O)COc1ccccc1/C=N/NC(=O)c1ccncc1
inactive: all assays above

Cc1ncc(C[n+]2csc(CCOP(=O)(O)OP(=O)(O)O)c2C)c(N)n1
inactive: all assays above

COc1ccc(/C=C/C(=O)O)cc1
inactive: all assays above

O=c1[nH]c(=O)n([C@H]2C[C@H](O)[C@@H](CO)O2)cc1/C=C/Br
inactive: all assays above

CC(CC=O)CCCC(C)(C)O (stereo not given)
inactive: all assays above

O=C(NCCNCC(O)COc1ccc(O)cc1)N1CCOCC1 (stereo not given)
inactive: all assays above

CO[C@H]1C[C@@H]2CC[C@@H](C)[C@@](O)(O2)C(=O)C(=O)N2CCCC[C@H]2C(=O)O[C@H]([C@H](C)C[C@@H]2CC[C@@H](OC(=O)C(C)(CO)CO)[C@H](OC)C2)CC(=O)[C@H](C)/C=C(\C)[C@@H](O)[C@@H](OC)C(=O)[C@H](C)C[C@H](C)/C=C/C=C/C=C/1C
inactive: all assays above

CCC(Cc1c(I)cc(I)c(O)c1I)C(=O)O (stereo not given)
inactive: all assays above

CC1(O)CCC(C(C)(C)O)CC1 (stereo not given)
inactive: all assays above

CCOC(=O)c1cc(-c2ccccc2)nc2ccc(C)cc12
inactive: all assays above

CC(C)[C@H](N)C(=O)OCC(CO)OCn1cnc2c(=O)[nH]c(N)nc21 (stereo not given in full)
inactive: all assays above

O=[n+]1ccn([O-])c2ccccc21
inactive: all assays above

CN(CCO)CC(O)Cn1cnc2c1c(=O)n(C)c(=O)n2C (stereo not given) (tested in a mixture with another compound)
inactive: all assays above

CCC(C)[C@@H](N)C(=O)O (stereo not given in full)
inactive: all assays above

CC(C)CCCC(C)NC(C)C (stereo not given)
inactive: all assays above

Cc1cccc(Nc2ncccc2C(=O)O)c1C
inactive: all assays above

O=C(O)/C=C/c1ccccc1
inactive: all assays above

CC1C(=O)CC2C3(C)CCC2(C(C)C(=O)O)C(=O)C13 (stereo not given)
inactive: all assays above

CC1=CCC2CC1C2(C)C (stereo not given)
inactive: all assays above

O[C@@H]([C@H](O)[C@H](O)CBr)[C@H](O)CBr
inactive: all assays above

CCCOC(=O)c1ccccc1O
inactive: all assays above
